About 83,000 compounds went through this panel and 20% of them were active in at least one assay; those are over-represented in the sample as a whole.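 Negative percent growth values reflect cell death: -40 means 40% of the cells present at the start died, and -100 means all died.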 A number with no mark means an inactive call. The source made the active and inactive calls. Rule for the calls: active = growth percent below 10; inactive = the rest.

The assay relates to RPMI-8226 leukemia. Nature of the assay: NCI-60 one-dose screen, 48 h (100 = growth as untreated, 0 = no growth, -100 = all killed). The note with it: 10 µM unless noted.
With `CS(=O)(=O)Nc1ccc(C(=O)NC(C(=O)NO)c2ccc(-c3cccc(F)c3)cc2)cc1` (stereo not drawn), the growth was 82.8%.

In the case of `COc1cccc2c1C=C1CCCCC3=Cc4c(OC)cccc4OC13O2`, the growth is 42.6%.

As for `COc1cccc(/C(C#N)=C/c2nc3c(N4CCOCC4)nc(Cl)nc3n2C)c1`, the growth is -23.5% (active). Regarding `NCCOc1ncccc1/C=C1\c2ccccc2-c2ccc(F)cc21`, the growth was -14.6% (active). Then `Cc1ccc2cccc(Oc3ccc(Nc4ncnc5onc(-c6ccccc6)c45)cc3)c2n1`, with 111%; and `CCN1C(=O)N(c2ccccc2)C2Nn3c(s/c(=C4\C(=O)N(C(C)C)c5ccccc54)c3=O)=NC21` (stereo not drawn), with 97.7%; and `c1ccc2c(c1)oc1cc3sccc3nc12`, with 99.4%. With `O=C1/C(=C/c2cccc(O)c2)COc2ccc(O)cc21` the figure was -10.6% (active). Then `COc1cccc(C(=O)Cn2cc(/C=C(\C#N)S(=O)(=O)c3ccccc3)c3ccccc32)c1`, with 72.2%. As for `CCOC(=O)C1=C(C)N=c2s/c(=C\c3ccccc3O)c(=O)n2C1c1ccc(OC)c2ccccc12` (stereo not drawn), the growth was -15.1% (active).

In the case of `Cn1c(/C=C(\C#N)c2ccccc2)nc2c(N3CCOCC3)nc(Cl)nc21`, the growth was -24.3% (active). For the compound `O=S(=O)(Nc1ncccn1)c1ccc(NC2Nc3nc4ccccc4nc3S2)cc1` (stereo not drawn), the growth was 99%. Then `COC(=O)C1(C)CCC[C@]2(C)[C@H]3C[C@H]4C(C(C)C)=C[C@]3(CC[C@@H]12)[C@H]1[C@@H]4[C@@H](OCC#CCN2CCOCC2)CC[C@@H]1OCC#CCN1CCOCC1` (stereo partly drawn), with 67.7%.

The values above are taken from PubChem BioAssay (NCI).
